{"source": "the supplement of paper PMC10338343", "note": "± gives the standard deviation."}
{"test_system": "EfPiwi piRISC loaded with L1MC piRNA (26 nt)", "assay": "pre-steady-state target cleavage rate (min^-1); auxiliary factor: 500 nM Ephydatia muelleri Gtsf1; guide: L1MC piRNA 5'p-UAACUAAAUACUAUGCAAGCUGUAGG; MIWI and MILI are mouse PIWI proteins and EfPiwi is from a freshwater sponge; tags in brackets are library labels; higher = faster piRNA-guided slicing of the target", "outline": "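Using HEPES–potassium acetate buffer at 33 °C, 1 nM active affinity-purified piRISC with a single synthetic guide was mixed with 0.1 nM transcribed, DNA-blocked target RNA library for 0–8 or 0–960 min, with or without 500 nM GTSF1 partner protein. Uncleaved targets were sequenced and normalised to depth and to weakly complementary targets, and three trials were pooled with k3 capped at 0.0001 min^-1. A burst-and-steady-state fit gave the pre-steady-state cleavage rate.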"}
{"sequence": "UCCUGGAUGUCGAACGAUACAUUUUAGUUA", "pre-steady-state target cleavage rate": "< 0.0001"}
{"sequence": "UCCUGGAACAGCUUGCUUAGUAUUUAGUUA", "pre-steady-state target cleavage rate": "0.0181 ± 0.005"}
{"sequence": "UCCUGGUACAGCUUGCAUAGUAUUUAUGUUA", "pre-steady-state target cleavage rate": "0.00329 ± 0.0024"}
{"sequence": "UCCUCCUACAGCUUGCAUAGUAUUUAGUUC [g2:g26:cont:t1C]", "pre-steady-state target cleavage rate": "0.146 ± 0.035"}
{"sequence": "UCCUCCUACAGCUUGCAUAGUAUUUAGUUA [g2:g26:cont:t1A]", "pre-steady-state target cleavage rate": "0.121 ± 0.034"}
{"sequence": "UCCUGCUACAGCUUGCAUAGUAAAUAGUAA", "pre-steady-state target cleavage rate": "0.00351 ± 0.0022"}
{"sequence": "UCCUGGAUGAGCUUGCAUAGUAUUUGAGUUA", "pre-steady-state target cleavage rate": "0.00491 ± 0.0024"}
{"sequence": "UCCUGGAACAGGUUGCAAAGUAUUUAGUUA", "pre-steady-state target cleavage rate": "0.0118 ± 0.0039"}
{"sequence": "UCCUGGAUGAGCUUGCAUAGUAUUUAGUA", "pre-steady-state target cleavage rate": "0.00405 ± 0.0032"}
{"sequence": "UCCUGGAUGUCGAACGUUAGUAUUAAGUAA", "pre-steady-state target cleavage rate": "< 0.0001"}
{"sequence": "UCCUGGUACAGCUUGUAUAGUAUUUAGUUA", "pre-steady-state target cleavage rate": "0.0177 ± 0.0048"}
{"sequence": "UCCUGGAUCAGGUUGCUUAGUAUUUAGUUA", "pre-steady-state target cleavage rate": "0.00555 ± 0.0024"}
{"sequence": "UCCUGGAUCAGCAUGCUUAGUAUUUAGUUA", "pre-steady-state target cleavage rate": "0.0112 ± 0.0042"}
{"sequence": "UCCUGGUACAGCUUCCAUAGUAUUUAGUAA", "pre-steady-state target cleavage rate": "0.00378 ± 0.0022"}
{"sequence": "UCCUGGAUGAGCUUGCAUAGUAAUUACAAA", "pre-steady-state target cleavage rate": "0.00446 ± 0.0034"}
{"sequence": "UCCUGGAUGUCGAACGUAUCAAUAUAGUUA", "pre-steady-state target cleavage rate": "< 0.0001"}
